Source: the supplement of paper PMC12350171
Where a name gives a salt, the structure may show the parent alone. Values without a mark were called inactive.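 Rule for the calls: active = normalised median growth AUC below 0.1 of DMSO control; inactive = AUC 0.1 or higher.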

system: P. vulgatus RND KO; assay: growth AUC normalised to DMSO control (median) (fraction of control); higher = less growth inhibition, active = hit call of the paper; conditions: 20 µM
How it was run: (§1)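 Each strain went through two overnight passages under anaerobic conditions before growth in mGAM in 96-well plates, starting at OD578 0.01, with each compound from the approved-drug library at 20 μM and 1% DMSO. Inside an anaerobic incubator, OD578 was recorded every hour for 24 h. Growth curves were cut off at entry into stationary phase, and the area under the curve was calculated by the trapezoidal rule and normalised to vehicle wells on the same plate. Reported values are medians of three biological replicates.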
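Note: active when median AUC fell below 0.1.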

First: COc1ccc(C(=O)NCc2cccnc2)cc1C(=O)NCc1cccnc1 [Picotamide monohydrate]
Second: Cc1cccc(Nc2ccccc2C(=O)O)c1C [Mefenamic acid]
The “growth AUC normalised to DMSO control” value of the first is higher: 1 for the first, 0.958 for the second.

First: C[C@@H](c1ncncc1F)[C@](O)(Cn1cncn1)c1ccc(F)cc1F [Voriconazole]
Second: COc1cc(-c2ccc(=O)[nH]n2)ccc1OC(F)F [Zardaverine]
The “growth AUC normalised to DMSO control” value of the first is higher: 1.02 for the first, 1 for the second.

First: NCC[C@H](O)C(=O)N[C@@H]1C[C@H](N)[C@@H](O[C@H]2O[C@H](CN)[C@@H](O)[C@H](O)[C@H]2O)[C@H](O)[C@H]1O[C@H]1O[C@H](CO)[C@@H](O)[C@H](N)[C@H]1O [Amikacin hydrate]
Second: NCCCC[C@H](N[C@@H](CCc1ccccc1)C(=O)O)C(=O)N1CCC[C@H]1C(=O)O [Lisinopril]
The “growth AUC normalised to DMSO control” value of the first is lower: 1.02 for the first, 1.05 for the second.

Compared with `CC(C)NCC(O)COc1cccc2[nH]ccc12` (stereo not given) [Pindolol], `CC(C)NCC(O)c1ccc(O)c(O)c1` (single isomer, unassigned; (-)) [(-) Isoproterenol hydrochloride] is lower in “growth AUC normalised to DMSO control” value: 1.05 for the first, 0.979 for the second.

First: CN(C)CCC(c1ccccc1)c1ccccn1 (stereo not given) [Pheniramine maleate]
Second: CN1CCN(C(c2ccccc2)c2ccccc2)CC1 [Cyclizine hydrochloride]
The “growth AUC normalised to DMSO control” value of the first is lower: 1.01 for the first, 1.02 for the second.

Compared with `CCOc1ccc2c(c1)C(C)=CC(C)(C)N2` [Ethoxyquin], `COc1c2occc2c(OC)c2c(=O)cc(C)oc12` [Khellin] is higher in “growth AUC normalised to DMSO control” value: 0.971 for the first, 1 for the second.

Going from `CN1CCCCC1CCN1c2ccccc2Sc2ccc([S+](C)[O-])cc21` (stereo not given) [Mesoridazine besylate] to `N=C(N)N1CCc2ccccc2C1` [Debrisoquin sulfate], the “growth AUC normalised to DMSO control” value rises from 0.941 to 1.02.

Compared with `CC(=O)O[C@]1(C(C)=O)CC[C@H]2[C@@H]3C=C(C)C4=CC(=O)CC[C@]4(C)[C@H]3CC[C@@]21C` [Megestrol acetate], `N=C(N=C(N)N)N1CCOCC1` [Moroxidine hydrochloride] is higher in “growth AUC normalised to DMSO control” value: 0.992 for the first, 1.01 for the second.

For `c1ccc2[nH]c(-c3cscn3)nc2c1` [Tiabendazole], the “growth AUC normalised to DMSO control” value was 0.971.

In the case of `CO[C@H]1/C=C/O[C@@]2(C)Oc3c(C)c(O)c4c(O)c(c(/C=N/N5CCN(C)CC5)c(O)c4c3C2=O)NC(=O)/C(C)=C\C=C\[C@H](C)[C@H](O)[C@@H](C)[C@@H](O)[C@@H](C)[C@H](OC(C)=O)[C@@H]1C` [Rifampicin], the “growth AUC normalised to DMSO control” value is reported as 0.0135 (active).
With `CO/N=C(\C(=O)N[C@@H]1C(=O)N2C(C(=O)O)=C(C[N+]3(C)CCCC3)CS[C@H]12)c1csc(N)n1` [Cefepime hydrochloride] the “growth AUC normalised to DMSO control” value was 0.0104 (active).
For `CN(C)[C@@H]1C(=O)C(C(N)=O)=C(O)[C@@]2(O)C(=O)C3=C(O)c4c(O)ccc(Cl)c4[C@@H](O)[C@H]3C[C@@H]12` [Demeclocycline hydrochloride], the “growth AUC normalised to DMSO control” value was 0.015 (active).

system: P. vulgatus WT; assay: as above; conditions: 20 µM
How it was run: as §1

Compared with `Cc1ccc(S(=O)(=O)NC(=O)NN2CC3CCCC3C2)cc1` (stereo not given) [Gliclazide], `O=C(NCCNCC(O)COc1ccc(O)cc1)N1CCOCC1` (stereo not given) [Xamoterol hemifumarate] is lower in “growth AUC normalised to DMSO control” value: 1.02 for the first, 0.982 for the second.

Going from `COC(=O)C1=C(C)NC(C)=C(C(=O)OC)C1c1ccccc1[N+](=O)[O-]` [Nifedipine] to `Cc1cccc(Nc2ccccc2C(=O)O)c1C` [Mefenamic acid], the “growth AUC normalised to DMSO control” value falls from 0.996 to 0.979.

Going from `COc1ccc(CN(CCN(C)C)c2ccccn2)cc1` [Pyrilamine maleate] to `CN(C)CCC(c1ccccc1)c1ccccn1` (stereo not given) [Pheniramine maleate], the “growth AUC normalised to DMSO control” value rises from 0.979 to 1.02.

Compared with `Cc1c(Cl)cccc1Nc1ccccc1C(=O)O` [Tolfenamic acid], `CC(C(=O)O)c1ccc(N2Cc3ccccc3C2=O)cc1` (stereo not given) [Indoprofen] is higher in “growth AUC normalised to DMSO control” value: 0.803 for the first, 0.971 for the second.

First: C[C@@](Cc1ccc(O)c(O)c1)(NN)C(=O)O [Carbidopa]
Second: CC(C)NCC(O)c1ccc(O)c(O)c1 (single isomer, unassigned; (-)) [(-) Isoproterenol hydrochloride]
The “growth AUC normalised to DMSO control” value of the first is higher: 0.993 for the first, 0.967 for the second.

Compared with `CCN(CC)CCCC(C)Nc1ccnc2cc(Cl)ccc12` (stereo not given) [Chloroquine diphosphate], `CCN(CC)CCCC(C)Nc1c2ccc(Cl)cc2nc2ccc(OC)cc12` (stereo not given) [Quinacrine dihydrochloride hydrate] is lower in “growth AUC normalised to DMSO control” value: 1.02 for the first, 0.986 for the second.

Going from `c1ccc(-c2ccc(C(c3ccccc3)n3ccnc3)cc2)cc1` (stereo not given) [Bifonazole] to `CN1CCN(C(c2ccccc2)c2ccccc2)CC1` [Cyclizine hydrochloride], the “growth AUC normalised to DMSO control” value rises from 1 to 1.04.

First: C[C@H](CS)C(=O)N1CCC[C@H]1C(=O)O [Captopril]
Second: NCCCC[C@H](N[C@@H](CCc1ccccc1)C(=O)O)C(=O)N1CCC[C@H]1C(=O)O [Lisinopril]
The “growth AUC normalised to DMSO control” value of the first is higher: 1.06 for the first, 1.04 for the second.

`Nc1ccc(C(=O)NCC(=O)O)cc1` [Aminohippuric acid] and `COc1ccc(C(=O)NCc2cccnc2)cc1C(=O)NCc1cccnc1` [Picotamide monohydrate] are the same in “growth AUC normalised to DMSO control” value: 1.01 for the first, 1.01 for the second.

Compared with `CN1CCN(CCCN2c3ccccc3Sc3ccc(C(F)(F)F)cc32)CC1` [Trifluoperazine dihydrochloride], `CN1CCCCC1CCN1c2ccccc2Sc2ccc([S+](C)[O-])cc21` (stereo not given) [Mesoridazine besylate] is lower in “growth AUC normalised to DMSO control” value: 0.941 for the first, 0.885 for the second.

First: CN(C)CCOc1ccc(/C(=C(/CCCl)c2ccccc2)c2ccccc2)cc1 [Toremifene]
Second: CC(C)NCC(O)COc1cccc2[nH]ccc12 (stereo not given) [Pindolol]
The “growth AUC normalised to DMSO control” value of the first is lower: 1.01 for the first, 1.08 for the second.

Compared with `O=C1Nc2ccc(Cl)cc2[C@@](C#CC2CC2)(C(F)(F)F)O1` [Efavirenz], `CCOc1ccc2c(c1)C(C)=CC(C)(C)N2` [Ethoxyquin] is higher in “growth AUC normalised to DMSO control” value: 0.752 for the first, 0.972 for the second.

First: C[C@H]1C[C@H]2[C@@H]3CCC4=CC(=O)C=C[C@]4(C)[C@@]3(F)[C@@H](O)C[C@]2(C)[C@@]1(O)C(=O)CO [Betamethasone]
Second: CC(=O)O[C@]1(C(C)=O)CC[C@H]2[C@@H]3C=C(C)C4=CC(=O)CC[C@]4(C)[C@H]3CC[C@@]21C [Megestrol acetate]
The “growth AUC normalised to DMSO control” value of the first is lower: 0.98 for the first, 0.999 for the second.

`C[C@@H](c1ncncc1F)[C@](O)(Cn1cncn1)c1ccc(F)cc1F` [Voriconazole] and `COc1cc(-c2ccc(=O)[nH]n2)ccc1OC(F)F` [Zardaverine] are the same in “growth AUC normalised to DMSO control” value: 1.02 for the first, 1.02 for the second.

`NCC[C@H](O)C(=O)N[C@@H]1C[C@H](N)[C@@H](O[C@H]2O[C@H](CN)[C@@H](O)[C@H](O)[C@H]2O)[C@H](O)[C@H]1O[C@H]1O[C@H](CO)[C@@H](O)[C@H](N)[C@H]1O` [Amikacin hydrate] and `N=C(N=C(N)N)N1CCOCC1` [Moroxidine hydrochloride] are the same in “growth AUC normalised to DMSO control” value: 1.04 for the first, 1.04 for the second.

Going from `N=C(N)N1CCc2ccccc2C1` [Debrisoquin sulfate] to `c1ccc2[nH]c(-c3cscn3)nc2c1` [Tiabendazole], the “growth AUC normalised to DMSO control” value falls from 1.01 to 0.971.

In the case of `COc1c2occc2c(OC)c2c(=O)cc(C)oc12` [Khellin], the “growth AUC normalised to DMSO control” value is reported as 1.02.

With `O=c1[nH]cc(F)c(=O)[nH]1` [5-fluorouracil] the “growth AUC normalised to DMSO control” value was 0.0782 (active).
`CO[C@@]1(NC(=O)Cc2cccs2)C(=O)N2C(C(=O)O)=C(COC(N)=O)CS[C@@H]21` [Cefoxitin sodium salt] was tested, and the “growth AUC normalised to DMSO control” value was 0.0178 (active).
For `CO[C@@H]1[C@@H](O[C@@H]2O[C@H](C)[C@@H](O[C@H]3C[C@@](C)(O)[C@@H](OC(=O)CC(C)C)[C@H](C)O3)[C@H](N(C)C)[C@H]2O)[C@@H](CC=O)C[C@@H](C)[C@@H](O)/C=C/C=C/C[C@@H](C)OC(=O)C[C@H]1OC(C)=O` [Josamycin], the “growth AUC normalised to DMSO control” value was 0.00854 (active).
With `CCCCC(CC)CNC(=N)NC(=N)NCCCCCCNC(=N)NC(=N)NCC(CC)CCCC` (stereo not given) [Alexidine dihydrochloride] the “growth AUC normalised to DMSO control” value was 0.00943 (active).
With `CO[C@H]1/C=C/O[C@@]2(C)Oc3c(C)c(O)c4c(O)c(c(/C=N/N5CCN(C)CC5)c(O)c4c3C2=O)NC(=O)/C(C)=C\C=C\[C@H](C)[C@H](O)[C@@H](C)[C@@H](O)[C@@H](C)[C@H](OC(C)=O)[C@@H]1C` [Rifampicin] the “growth AUC normalised to DMSO control” value was 0.0147 (active).
With `CO/N=C(\C(=O)N[C@@H]1C(=O)N2C(C(=O)O)=C(C[N+]3(C)CCCC3)CS[C@H]12)c1csc(N)n1` [Cefepime hydrochloride] the “growth AUC normalised to DMSO control” value was 0.0103 (active).
For `CN(C)[C@@H]1C(=O)C(C(N)=O)=C(O)[C@@]2(O)C(=O)C3=C(O)c4c(O)ccc(Cl)c4[C@@H](O)[C@H]3C[C@@H]12` [Demeclocycline hydrochloride], the “growth AUC normalised to DMSO control” value was 0.0137 (active).
